Cardio protect = protects H9c2 cardiomyocytes from peroxide injury; actives 0.63% (n = 360,000); protection from H2O2 cell death, % at 20 µM; H2O2 injury protection, ATPLite, 2 h; AID 588492;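 active = compounds giving at least 50% protection of heart cells from peroxide-induced death in the single-dose screen, raw or plate-pattern-corrected value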
PHOSPHO1 block = PHOSPHO1 (human) inhibition. Q8TCT1. recombinant PHOSPHO1, absorbance phosphatase assay. inhibition, % at 13.3 µM. actives 1.1% (n = 290,000). AID 1565; in the data active = inhibition above about 60%
KCC2 mod = modulates chloride dependent transport by human KCC2 | Q9H2X9 | KCC2 cells, thallium flux FluoZin-2 fluorescence | B-score of Tl+ flux slope (higher = more flux/activation; lower = inhibition) at 10 µM | actives 2.2% (n = 190,000) | AID 1456;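 active = thallium flux slope and its plate-corrected score both differing from the plate sample mean at a set confidence after two filtering rounds, in either direction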;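 also: slope of fluorescence scaled to starting intensity during 10 to 20 s after thallium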
Target sequence (Q9H2X9 whole entry, looked up): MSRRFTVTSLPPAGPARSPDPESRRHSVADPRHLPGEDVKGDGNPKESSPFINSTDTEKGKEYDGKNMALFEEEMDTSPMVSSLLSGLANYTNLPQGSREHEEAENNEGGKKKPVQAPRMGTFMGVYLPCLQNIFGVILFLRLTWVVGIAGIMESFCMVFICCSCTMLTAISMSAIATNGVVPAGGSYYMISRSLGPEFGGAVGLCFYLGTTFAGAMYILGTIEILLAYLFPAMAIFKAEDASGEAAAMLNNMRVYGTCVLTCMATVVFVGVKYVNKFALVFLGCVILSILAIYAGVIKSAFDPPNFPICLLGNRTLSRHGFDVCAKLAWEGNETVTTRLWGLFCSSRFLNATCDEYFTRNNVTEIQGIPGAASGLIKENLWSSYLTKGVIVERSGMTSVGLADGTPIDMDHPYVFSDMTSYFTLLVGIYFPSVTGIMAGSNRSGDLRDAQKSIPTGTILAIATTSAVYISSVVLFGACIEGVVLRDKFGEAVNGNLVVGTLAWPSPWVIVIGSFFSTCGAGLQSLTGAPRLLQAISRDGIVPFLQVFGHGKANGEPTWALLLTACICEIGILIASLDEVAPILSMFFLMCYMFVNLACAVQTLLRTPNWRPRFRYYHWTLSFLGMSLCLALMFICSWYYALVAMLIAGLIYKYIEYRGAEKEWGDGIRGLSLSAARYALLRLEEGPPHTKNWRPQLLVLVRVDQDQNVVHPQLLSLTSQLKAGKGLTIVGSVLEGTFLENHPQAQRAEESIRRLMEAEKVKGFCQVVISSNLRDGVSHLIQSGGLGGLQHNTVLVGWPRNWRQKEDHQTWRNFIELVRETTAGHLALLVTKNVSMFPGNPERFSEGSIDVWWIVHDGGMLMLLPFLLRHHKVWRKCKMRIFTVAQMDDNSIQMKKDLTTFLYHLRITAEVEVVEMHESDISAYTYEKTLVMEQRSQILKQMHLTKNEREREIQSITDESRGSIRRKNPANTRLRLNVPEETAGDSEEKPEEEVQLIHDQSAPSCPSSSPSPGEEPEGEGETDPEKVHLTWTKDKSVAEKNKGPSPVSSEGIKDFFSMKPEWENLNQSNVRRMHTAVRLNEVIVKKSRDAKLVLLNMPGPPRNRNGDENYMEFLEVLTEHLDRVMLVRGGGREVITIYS
Calb FLC = C. albicans growth modulation with fluconazole; growth inhibition, % (concentration not given with the values); C. albicans CaCi-2 (fluconazole-resistant clinical isolate) + fluconazole, Alamar Blue growth, 48 h; actives 0.57% (n = 300,000);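 active = growth inhibition above about 58% in most replicates, limit read from the data, passing the limit was not always enough; inconclusive = exactly half the replicates above a set limit; inactive = most replicates below a set limit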;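 also: all wells also contain fluconazole at 8 µg/ml as a sub-toxic cotreatment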
Efflux pump mplx = antifungal efflux pump inhibition, Nile Red retention; S. cerevisiae Candida pump triplex; inhibition, % at 10 µM; actives 0.44% (n = 330,000); AID 485275;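 active = plate passing quality check with inhibition over a set limit, or well fluorescence over plate mean plus 4 SD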;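 also: Nile Red retained in pooled yeast measured as flow cytometry median fluorescence; higher means more Nile Red kept so more efflux inhibition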
KCC2 sec1 = KCC2 (human) modulation, secondary assay; normalised thallium flux (F/F0 slope) at 10 µM; AID 1713; shares compounds with KCC2 mod; HEK293-KCC2, thallium flux, FluoZin2 fluorescence; stronger effect = higher value; actives 15% (n = 3,700);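 active = thallium flux slope above the same plate's solvent-only control mean plus 3 SD; inconclusive = the two replicate wells disagree; inactive = no significant difference from solvent-only control wells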
KCC2 bumet counter = thallium flux persisting under bumetanide in KCC2 cells, counter-screen secondary assay; shares compounds with KCC2 mod; HEK293-KCC2 + bumetanide/ouabain, thallium flux FluoZin2; stronger effect = higher value; normalized thallium flux at 10 µM; actives 49% (n = 3,700);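 active = thallium entry rate above the same plate's blocked-transporter control wells by more than 3 SD; inconclusive = the two repeat wells disagree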;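 also: raw slope of fluorescence over initial fluorescence between 10 and 20 s after thallium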
KCC2 secondary2 = confirmation of human KCC2 transport modulators; shares compounds with KCC2 mod; HEK293-KCC2, thallium flux FluoZin2 fluorescence; actives lie on both sides; F/F0 rise rate, 10–20 s post-thallium; normalized thallium flux at 10 µM; actives 23% (n = 3,700);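 active = thallium flux slope more than 3 SD above or below the plate's solvent-only control mean, mostly below; inconclusive = the two repeat wells disagreed; inactive = no significant shift from solvent-only controls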
HEK counter1 = counter-screen for KCC2 modulators: effect in parental HEK293 cells; shares compounds with KCC2 mod; thallium flux FluoZin2, ouabain; baseline-ratio fluorescence slope, 10–20 s after thallium; thallium flux rate (normalised fluorescence) at 10 µM; actives 46% (n = 3,700); AID 1716;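 active = thallium flux rate significantly above the same plate's solvent-only control wells, beyond their mean plus 3 SD; inconclusive = the two replicate wells gave conflicting results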
KCC2 ouabain = modulates human KCC2 on retest with ouabain; actives 48% (n = 3,700); AID 1717; raw Tl+ flux slope (below DMSO = inhibition, above = activation) at 10 µM; HEK293-KCC2, thallium flux FluoZin2 fluorescence; bidirectional: low = inhibitor, high = activator; shares compounds with KCC2 mod;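 active = thallium flux slope beyond 3 SD from same-plate DMSO control mean in most replicates, usually higher, sometimes lower; inconclusive = repeat tests gave conflicting results; inactive = no significant difference from controls in most replicates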;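 also: slope of initial-normalized fluorescence between seconds 10 and 20 after thallium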
HEK293 Tl flux2 = acts in parental HEK cells, second KCC2 counter-screen; shares compounds with KCC2 mod; thallium flux slope at 10 µM; actives 33% (n = 3,700); AID 1718; HEK293 parental, thallium flux FluoZin-2 fluorescence slope;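 active = thallium flux slope above the same plate's solvent-control mean plus 3 SD in both duplicate wells; inconclusive = duplicate wells that disagreed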;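 also: run without ouabain in cells lacking the KCC2 cotransporter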
Large screens that a line does not name were inactive (follow-up assays come after a bar, where shown). Hits are enriched below; roughly 3.3% of the tested compounds scored in any of these assays.

CCOC(=O)C1=C2NC(=O)c3ccccc3N2C(=O)C1	KCC2 mod 40.2 | KCC2 sec1 0.0142 | KCC2 bumet counter 0.0908 | KCC2 secondary2 inactive | HEK counter1 0.0367 | KCC2 ouabain 0.0693 | HEK293 Tl flux2 0.018
CCn1nc(NC(=O)c2ccccn2)c2cc3cc(C)ccc3nc21	KCC2 mod 7.3 | KCC2 sec1 inactive | KCC2 bumet counter inactive | KCC2 secondary2 inactive | HEK counter1 inactive | KCC2 ouabain inactive | HEK293 Tl flux2 inconclusive
Cc1nc(NC(=O)c2ccccc2)sc1Cc1ccc2c(c1)OCO2	none
Cc1cc(C)cc(OCC(=O)NNC(=O)c2cc3ccccc3o2)c1	KCC2 mod 31 | KCC2 sec1 0.019 | KCC2 bumet counter 0.1 | KCC2 secondary2 inactive | HEK counter1 0.034 | KCC2 ouabain 0.059 | HEK293 Tl flux2 0.015
O=C(Cn1cnc2c(nnn2Cc2ccc(F)cc2)c1=O)N1CCCc2ccccc21	KCC2 mod -3.97 | KCC2 sec1 inactive | KCC2 bumet counter inactive | KCC2 secondary2 0.0246 | HEK counter1 inactive | KCC2 ouabain inactive | HEK293 Tl flux2 inactive
CCCCC(=O)Nc1nn(CCC)c2nc3ccccc3cc12	KCC2 mod -3.8 | KCC2 sec1 inactive | KCC2 bumet counter inactive | KCC2 secondary2 inactive | HEK counter1 inactive | KCC2 ouabain inactive | HEK293 Tl flux2 inactive
Cc1[nH]c2ccccc2c1Cc1n[nH]c(=S)n1C	KCC2 mod -6.4 | KCC2 sec1 inactive | KCC2 bumet counter inactive | KCC2 secondary2 0.024 | HEK counter1 inactive | KCC2 ouabain 0.011 | HEK293 Tl flux2 inactive
N#Cc1nc(COc2ccccc2Cl)oc1NCc1cccnc1	KCC2 mod -3 | KCC2 sec1 inactive | KCC2 bumet counter inactive | KCC2 secondary2 inactive | HEK counter1 inactive | KCC2 ouabain 0.022 | HEK293 Tl flux2 inactive
CCCCn1c(N)c(N(CCOC)C(=O)COC(=O)COc2c(C)cc(C)cc2C)c(=O)[nH]c1=O	none (no result: PHOSPHO1 block, KCC2 mod)
CC1(CCc2ccccc2)NC(=O)N(Cc2nnc(-c3ccccc3Br)o2)C1=O (centres undefined)	none (no result: KCC2 mod) | KCC2 sec1 inactive | KCC2 bumet counter inactive | KCC2 secondary2 0.0242 | HEK counter1 inactive | KCC2 ouabain 0.0163 | HEK293 Tl flux2 inactive
Cc1ccc(-c2nn(Cc3ccccc3)cc2/C=C/C(=O)O)cc1	KCC2 mod -4.47 | KCC2 sec1 inactive | KCC2 bumet counter inactive | KCC2 secondary2 0.0249 | HEK counter1 inactive | KCC2 ouabain 0.0133 | HEK293 Tl flux2 inactive
CCN1/C(=N\N)c2cccc3cccc1c23	none
CCCn1c(CN2CCN(C(=O)OCC)CC2)nc2cc(NC(=O)C(C)C)ccc21	none (no result: KCC2 mod)
O=C(NCCS(=O)(=O)NCc1ccccc1Cl)c1ccccc1	none (no result: PHOSPHO1 block, KCC2 mod)
S=C(NCc1ccccc1)Nc1ccc2ccccc2c1	none (no result: KCC2 mod)
O=C(c1cc(S(=O)(=O)N2CCOCC2)ccc1Cl)N1CCCCC1CO (centres undefined)	none (no result: PHOSPHO1 block, KCC2 mod, Calb FLC)
O=C(Nc1ccc(F)c([N+](=O)[O-])c1)C(=O)c1c(O)[nH]c2ccccc12	none
CS(=O)(=O)Nc1cccc(-c2cn3c(n2)SCC3)c1	none (no result: KCC2 mod)
CC(=O)Nc1ccc(NC(=O)CN2CCN(c3ccccn3)CC2)cc1	none (no result: KCC2 mod)
O=C(NC(=S)Nc1cccc2ncccc12)c1ccccc1	KCC2 mod 4.47 | KCC2 sec1 inactive | KCC2 bumet counter 0.00996 | KCC2 secondary2 inactive | HEK counter1 0.0111 | KCC2 ouabain inactive | HEK293 Tl flux2 inconclusive
S=c1nc(-c2ccccc2)c(-c2ccccc2)n[nH]1	KCC2 mod 6 | KCC2 sec1 inactive | KCC2 bumet counter 0.014 | KCC2 secondary2 inactive | HEK counter1 0.016 | KCC2 ouabain inconclusive | HEK293 Tl flux2 0.02
Cc1ccc(S(=O)(=O)N2CCN(C(=O)COC(=O)CCOc3ccc(C(C)(C)C)cc3)CC2)cc1	none (no result: PHOSPHO1 block, KCC2 mod)
Cn1c(=O)c2c(nc(NCC3CCCO3)n2Cc2cccc(Br)c2)n(C)c1=O (centres undefined)	KCC2 mod -7.6 | KCC2 sec1 inactive | KCC2 bumet counter inactive | KCC2 secondary2 inactive | HEK counter1 inactive | KCC2 ouabain inactive | HEK293 Tl flux2 inconclusive
COCCN(C(=O)CNC(=O)c1cccs1)C(C(=O)NC1CCCCC1)c1ccco1 (centres undefined)	none (no result: KCC2 mod, Calb FLC) | KCC2 sec1 inactive | KCC2 bumet counter inactive | KCC2 secondary2 inactive | HEK counter1 inactive | KCC2 ouabain inactive | HEK293 Tl flux2 inactive
O=c1[nH]c(=O)n([C@H]2C[C@H](O)[C@@H](CO)O2)cc1Br	none (no result: PHOSPHO1 block, KCC2 mod, Calb FLC)
S=C(NCCNC(=S)Nc1ccccc1Cl)Nc1ccccc1Cl	none (no result: KCC2 mod)
COc1ccc(CCNc2oc(COc3ccccc3)nc2C#N)cc1	none (no result: KCC2 mod) | KCC2 sec1 inactive | KCC2 bumet counter inactive | KCC2 secondary2 inactive | HEK counter1 inconclusive | KCC2 ouabain inconclusive | HEK293 Tl flux2 inactive
C/C=C/Cn1c(SCCCc2ccccc2)nc2c1c(=O)[nH]c(=O)n2C	KCC2 mod -5.1 | KCC2 sec1 inactive | KCC2 bumet counter inactive | KCC2 secondary2 inconclusive | HEK counter1 0.0054 | KCC2 ouabain inconclusive | HEK293 Tl flux2 0.0086
O=C(Nc1ccc(Cl)cc1)c1ccc2nsnc2c1	none
CCc1cc(-c2n[nH]c(=S)n2Cc2ccccc2)cs1	PHOSPHO1 block 92, KCC2 mod 15 | KCC2 sec1 inactive | KCC2 bumet counter 0.02 | KCC2 secondary2 inactive | HEK counter1 0.016 | KCC2 ouabain inconclusive | HEK293 Tl flux2 0.011
O=C1Nc2ccc(C(=O)O)c(O)c2C1=O	none (no result: PHOSPHO1 block, KCC2 mod, Calb FLC, Efflux pump mplx)
CN(C)S(=O)(=O)c1cccc(NC(=S)N/N=C/c2cccc(O)c2)c1	none
O=C(O)CC(=O)NC12CC3CC(CC(C3)C1)C2	none | KCC2 sec1 inactive | KCC2 bumet counter inactive | KCC2 secondary2 inactive | HEK counter1 inactive | KCC2 ouabain inactive | HEK293 Tl flux2 inconclusive
O=C(CSc1nccc(=O)[nH]1)N1CCc2ccccc2C1	KCC2 mod -4.9 | KCC2 sec1 inactive | KCC2 bumet counter inactive | KCC2 secondary2 0.023 | HEK counter1 inactive | KCC2 ouabain 0.015 | HEK293 Tl flux2 inactive

Screening results as filed in PubChem BioAssay.
